Screening data as filed in PubChem BioAssay.
STK33 inh – inhibitors of human STK33 kinase. Q9BYT3. ADP-Glo luminescence, MBP substrate. inhibition, % at 12.5 µM. hit rate 0.44% among 27,000. AID 2322; in the data active means inhibition above about 20%; inconclusive means no clear call, values can overlap the other calls
Target sequence (Q9BYT3 whole entry, looked up): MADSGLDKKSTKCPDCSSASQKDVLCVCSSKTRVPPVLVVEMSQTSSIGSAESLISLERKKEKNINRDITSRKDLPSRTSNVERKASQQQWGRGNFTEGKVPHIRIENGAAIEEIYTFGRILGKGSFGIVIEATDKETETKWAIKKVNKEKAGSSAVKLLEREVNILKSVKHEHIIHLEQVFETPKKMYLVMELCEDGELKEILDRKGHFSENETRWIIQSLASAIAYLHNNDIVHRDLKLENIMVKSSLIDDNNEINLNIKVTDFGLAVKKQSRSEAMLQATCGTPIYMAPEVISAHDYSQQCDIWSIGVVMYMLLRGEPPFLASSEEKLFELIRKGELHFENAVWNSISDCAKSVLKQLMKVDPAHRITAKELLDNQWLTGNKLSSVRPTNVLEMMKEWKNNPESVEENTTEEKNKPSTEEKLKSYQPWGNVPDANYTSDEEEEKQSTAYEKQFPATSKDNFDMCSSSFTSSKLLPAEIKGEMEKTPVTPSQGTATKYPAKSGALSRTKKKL
PD-1 reverse act – activators reversing PD-1 mediated T-cell inhibition; primary human CD4 T cells, PD-L1 beads, CellTiter-Glo 96 h; activation, % (concentration not given with the values); 29,000 tested, under 10 active; AID 2316; call rule not given here
NOMO-1 viab – STK33 inhibitor candidate reducing NOMO-1 cell viability; NOMO-1 AML viability, CellTiter-Glo luminescence, 72 h; inhibition, % (no concentration beside the values); hit rate 7.5% among 37,000; AID 2330; in the data active means inhibition above about 80%; inconclusive means no clear call, values can overlap the other calls
Numbers stand for hits; n = inactive; u = inconclusive; x = no result given. The entries come from a sample that favours hits as a whole.

SMILES	STK33 inh	PD-1 reverse act	NOMO-1 viab
CC1(C)CC(=O)C2=C(C1)Nc1ccccc1N(C(=S)NCc1ccco1)C2c1cccnc1 (stereo not given)	n	n	n
C[C@@H]1CN([C@H](C)CO)C(=O)Cc2cc(NC(=O)Nc3ccc4c(c3)OCO4)ccc2O[C@H]1CN(C)S(=O)(=O)c1ccccc1	n	n	n
Cc1cc2ncc(-c3ccnc(SCCS(=O)(=O)c4ccccc4)n3)c(C)n2n1	x	n	n
C[C@@H]1CN([C@@H](C)CO)C(=O)c2cccc(NC(=O)CCCCCC(=O)Nc3ccccc3N)c2O[C@H]1CN(C)S(=O)(=O)c1ccc(F)cc1	x	n	n
C[C@H](CO)N1C[C@H](C)[C@H](CN(C)Cc2ccc(Cl)c(Cl)c2)Oc2c(NC(=O)c3ccc(-c4nccs4)cc3)cccc2C1=O	x	n	108
CS(=O)(=O)N(CC(=O)Nc1ccc(F)c(F)c1)c1ccccc1Br	n	n	n
O=C1c2ccccc2C(=O)N1CN(C(=O)C(F)(F)F)c1ccc(Cl)cc1	x	n	n
C[C@H](CO)N1C[C@H](C)[C@@H](CN(C)Cc2ccc(Cl)c(Cl)c2)Oc2c(NC(=O)Nc3ccc4c(c3)OCO4)cccc2C1=O	x	x	82
C[C@@H]1CN([C@H](C)CO)C(=O)c2cc(NS(=O)(=O)c3cccs3)ccc2O[C@@H]1CN(C)Cc1ccc(-c2ccccc2)cc1	x	n	113
Cc1ccc(S(=O)(=O)Nc2ccc3c(c2)C(=O)N([C@@H](C)CO)C[C@@H](C)[C@@H](CN(C)Cc2ccc(-c4ccccc4)cc2)O3)cc1	x	n	101
C[C@H]1CN([C@@H](C)CO)C(=O)c2cc(NC(=O)CCC(F)(F)F)ccc2O[C@H]1CN(C)Cc1ccc(C(=O)Nc2ccccc2N)cc1	x	n	106
CCOC(=O)c1c(NC(=O)Cn2cnc3ccccc3c2=O)sc2c1CCCC2	n	n	n
O=C1N=C(c2cccc(O)c2)c2ccccc2Nc2ccccc21	n	n	n
COc1cc2ncnc(Nc3ccc(OCc4ccccc4)cc3)c2cc1OC	n	n	n
COc1ccc(S(=O)(=O)N(C)C[C@H]2Oc3c(NC(=O)Nc4ccc(C(F)(F)F)cc4)cccc3C(=O)N([C@@H](C)CO)C[C@H]2C)cc1	x	n	121
C[C@H](CO)N1C[C@H](C)[C@@H](CN(C)Cc2ccc3c(c2)OCO3)Oc2c(NC(=O)CCCCCC(=O)Nc3ccccc3N)cccc2C1=O	x	n	123
C[C@H](CO)N1C[C@H](C)[C@H](CN(C)Cc2ccc3c(c2)OCO3)Oc2c(NC(=O)Nc3ccccc3)cccc2C1=O	x	n	n
Cc1ccc(-c2cc(C(=O)NCc3cccnc3)c3cc(Br)ccc3n2)cc1	n	x	n
CC1(C)Cc2nc3nc(SCC(=O)c4ccc(Br)cc4)n(-c4ccccc4)c(=O)c3cc2CO1	n	n	n
CCOC(=O)c1c(CN2CCCCC2)n(-c2ccccc2)c2ccc(OC(C)=O)cc12	x	n	n
C=C1C(=O)O[C@@H]2/C=C(\CO)CCC/C(C)=C/[C@H](O)C12 (stereo not given in full)	n	n	116
Cn1nc(CC(=O)Nc2ccc(Oc3ccccc3)cc2)c2ccccc2c1=O	n	n	n
C[C@H]1CN([C@@H](C)CO)C(=O)c2cc(NC(=O)CCCCCC(=O)Nc3ccccc3N)ccc2O[C@H]1CN(C)Cc1ccc(Cl)c(Cl)c1	x	n	111
Cc1sc2nc(SCc3cc(=O)[nH][nH]3)nc(N)c2c1C	n	n	n
C[C@@H]1CCCCO[C@H](CN(C)C(=O)Nc2ccc(C(F)(F)F)cc2)[C@@H](C)CN([C@H](C)CO)C(=O)c2cc(NS(=O)(=O)c3ccccc3)ccc2O1	n	x	n
SMILES	STK33 inh	PD-1 reverse act	NOMO-1 viab
O=C(CCN1C(=O)C2C3C=CC(C3)C2C1=O)Oc1cccc2cccnc12 (stereo not given)	n	n	113.3
C[C@H]1CN([C@@H](C)CO)C(=O)c2cccc(NC(=O)c3ccc(-c4nccs4)cc3)c2O[C@@H]1CN(C)Cc1ccc(C(=O)O)cc1	x	n	n
CC1(C)O[C@H]2CC(=O)OC[C@@]23[C@H]1CC(=O)[C@@]1(C)C2=CC(=O)O[C@@H](c4ccoc4)[C@]2(C)CC[C@@H]13	n	n	n
CCOC(=O)c1c(NC(=O)Cn2c(=O)oc3ccccc32)sc(C(C)=O)c1C	n	n	n
Cc1c(C(=O)Nc2nnc(SC/C=C/c3ccccc3)s2)oc2ccccc12	n	x	n
O=C(CSc1n[nH]c(-c2ccccc2)n1)Nc1ccc(Br)cc1	n	n	n
COc1cc2c(c(N)c1OC)C(=O)/C(=C/c1cc(C)c(O)c(C)c1)C2	n	n	97
O=S(=O)(c1ccc(Cl)cc1)N1CCN(C(=S)NCc2ccco2)CC1	n	n	n
CC(=O)NC1=NN(C(C)=O)C(C)(CS(=O)(=O)c2ccc(C)cc2)S1 (stereo not given)	x	n	n
CC(NC(=O)/C=C/C(=O)O)C(=O)NC(C(=O)NC(Cc1c[nH]c2ccccc12)C(=O)O)C(C)c1c[nH]c2ccccc12 (stereo not given)	150	n	n
C=C(C)C(=O)O[C@H]1CC(=C)C2C[C@H](O)[C@](O)(CO)C2[C@H]2OC(=O)C(=C)[C@H]12 (stereo not given in full)	n	n	119
COc1ccc(S(=O)(=O)Nc2ccc3c(c2)C(=O)N([C@@H](C)CO)C[C@@H](C)[C@@H](CN(C)Cc2ccc(Oc4ccccc4)cc2)O3)cc1	x	x	113
C=C1C(=O)O[C@@H]2/C=C(/CO)CC/C=C(/C)C[C@H](OC(=O)C(C)CO)[C@@H]12 (stereo not given in full)	n	n	118
O=C(CC1(O)C(=O)N(Cc2cccc3ccccc23)c2ccccc21)c1ccc(Br)s1 (stereo not given)	n	x	x
C=C1CCC(O)/C(C)=C\CC(C(C)C)C(OC2OC(COC(C)=O)C(O)C(O)C2O)C1 (stereo not given)	n	n	n
C[C@H]1CN([C@@H](C)CO)C(=O)c2cccc(NC(=O)Nc3ccc4c(c3)OCO4)c2O[C@@H]1CN(C)Cc1ccc(C(F)(F)F)cc1	x	n	109.9
C[C@@H]1CN([C@@H](C)CO)C(=O)Cc2cc(NC(=O)Nc3ccc4c(c3)OCO4)ccc2O[C@@H]1CN(C)S(=O)(=O)c1ccc(F)cc1	x	n	n
COc1ccc(CN(C)C[C@@H]2Oc3c(NC(=O)Nc4ccc(C(F)(F)F)cc4)cccc3C(=O)N([C@@H](C)CO)C[C@@H]2C)cc1	x	x	n
COc1ccc(C(=O)c2ccccc2)cc1	x	n	n
COc1ccc(S(=O)(=O)N(C)C[C@@H]2Oc3ccc(NC(=O)Nc4ccc5c(c4)OCO5)cc3CC(=O)N([C@H](C)CO)C[C@H]2C)cc1	x	x	n
C[C@@H]1CN([C@@H](C)CO)C(=O)c2cc(NS(=O)(=O)c3ccccc3)ccc2O[C@@H]1CN(C)Cc1ccc(Oc2ccccc2)cc1	x	n	118
O=c1cc(-c2ccc(O)cc2)oc2cc(O)c(C3OC(CO)C(O)C(O)C3O)c(O)c12 (stereo not given)	n	n	n
COc1cc(O)c2c(c1)CCc1cc(OC)c(OC)cc1-2	n	x	x
Cc1ccnc(NC(c2cccc(F)c2)c2ccc3ccc(C)nc3c2O)c1 (stereo not given)	n	x	116
CCOc1ccc(NS(=O)(=O)c2cc(C(=O)O)ccc2OC)cc1	n	n	n
SMILES	STK33 inh	PD-1 reverse act	NOMO-1 viab
Cc1c(C2CCN(CCc3ccccc3)CC2)noc1-c1ccc(Cl)cc1	n	x	92.9
NS(=O)(=O)c1ccc(NC(=S)NCCc2c[nH]c3ccccc23)cc1	n	n	n
C[C@@H]1CN([C@@H](C)CO)C(=O)Cc2cc(NC(=O)Cc3cn(C)c4ccccc34)ccc2O[C@@H]1CN(C)Cc1ccccc1	n	n	n
O=c1c2c3c(sc2nc2c4ccccc4c(NCCOCCO)nn12)CCCC3	n	n	n
C[C@@H]1CN([C@@H](C)CO)C(=O)c2cccc(NC(=O)Nc3ccc4c(c3)OCO4)c2O[C@@H]1CN(C)Cc1ccc(Cl)c(Cl)c1	x	n	n
COc1cc2ncnc(Nc3ccc(Cl)cc3F)c2cc1OC	26	n	u
CC(=O)N1CCN(c2nc3ccc(Cl)cc3s2)CC1	n	n	n
Cn1c(SCC(=O)Nc2ccc(Cl)cc2)nnc1-c1ccc(Br)cc1	n	n	n
N#C/C(=N\O)C(=O)c1ccco1	x	n	n
C[C@@H]1CN([C@H](C)CO)C(=O)Cc2cc(NS(=O)(=O)c3cccs3)ccc2O[C@H]1CN(C)Cc1ccccc1	n	x	n
